Test results from PubChem BioAssay (EPA / NIEHS).
Records with an inconclusive call do not appear. Calls of active or inactive are those of the source. The calls were made as follows, unless noted: active = hit-call score of the fitted dose curve at least 0.9, where 1 is the maximum; inactive = score below 0.9.

Assays:
[1] = target: Aryl hydrocarbon receptor (Homo sapiens) (UniProt P35869); test: ATG_Ahr_CIS: Attagene CIS-FACTORIAL HepG2 Assay for human Aryl Hydrocarbon Receptor (Ahr) (AID 2282930); conditions: HepG2 AhR cis-factorial reporter transcription; actives raise or lower the signal
Sequence of Aryl hydrocarbon receptor (Homo sapiens) (P35869 whole entry, looked up): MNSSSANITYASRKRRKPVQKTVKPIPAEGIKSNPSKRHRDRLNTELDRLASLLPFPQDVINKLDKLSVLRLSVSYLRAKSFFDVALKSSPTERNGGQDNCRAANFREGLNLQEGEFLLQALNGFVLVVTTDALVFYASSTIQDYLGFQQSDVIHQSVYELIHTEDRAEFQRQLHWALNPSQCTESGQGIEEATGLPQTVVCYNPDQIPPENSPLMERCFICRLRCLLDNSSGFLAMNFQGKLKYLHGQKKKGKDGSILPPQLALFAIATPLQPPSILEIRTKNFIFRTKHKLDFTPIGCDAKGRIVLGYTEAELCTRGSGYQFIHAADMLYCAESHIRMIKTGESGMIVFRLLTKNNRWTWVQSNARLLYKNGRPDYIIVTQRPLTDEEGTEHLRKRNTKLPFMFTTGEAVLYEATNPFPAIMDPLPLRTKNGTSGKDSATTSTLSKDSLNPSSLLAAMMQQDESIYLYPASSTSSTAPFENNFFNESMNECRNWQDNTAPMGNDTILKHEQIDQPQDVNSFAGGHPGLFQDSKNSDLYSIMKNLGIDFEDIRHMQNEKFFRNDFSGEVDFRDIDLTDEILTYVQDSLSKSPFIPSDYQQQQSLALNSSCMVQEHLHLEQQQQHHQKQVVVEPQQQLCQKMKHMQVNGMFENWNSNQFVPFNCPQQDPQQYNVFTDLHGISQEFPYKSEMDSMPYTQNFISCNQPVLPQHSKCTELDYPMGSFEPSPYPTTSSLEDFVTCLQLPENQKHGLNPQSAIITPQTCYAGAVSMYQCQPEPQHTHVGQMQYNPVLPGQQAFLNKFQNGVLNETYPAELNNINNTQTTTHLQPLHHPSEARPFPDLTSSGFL
Method in brief: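 HepG2, transient MRTU (cis) transfection, 24 h exposure. RNA → cDNA → PCR → 6-FAM primer extension → HpaI 2 h 37 C → CE. Fit: bidirectional, DMSO baseline.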

[2] = ATG_M_61_CIS: Attagene CIS-FACTORIAL HepG2 Assay for M61 Transcription Factor (Internal Marker) (AID 2282937); conditions: HepG2 Attagene CIS-FACTORIAL M61 internal marker reporter; actives raise or lower the signal
Method in brief: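 Fluorescence from labelled cDNA fragments, separated by capillary electrophoresis, quantifies reporter induction. HepG2 cells bearing transiently transfected cis-promoter MRTUs were incubated with test chemical for 24 h; DMSO defined baseline for gain/loss fitting.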

[3] = ATG_GLI_CIS: Attagene CIS-FACTORIAL HepG2 Assay for human Zinc Finger Protein GLI1 (AID 2282945); conditions: HepG2, Attagene cis-factorial reporter mRNA, GLI element; actives raise or lower the signal
Method in brief: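 Bidirectional curve fits relative to DMSO, using reporter mRNA levels from RT-PCR plus capillary electrophoresis. Cells were HepG2 transiently carrying cis-regulated reporter constructs, harvested 24 h after dosing.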

[4] = ATG_GRE_CIS: Attagene CIS-FACTORIAL HepG2 Assay for human Glucocorticoid Response Elements (GRE) (AID 2282947); conditions: HepG2 GRE cis-reporter, Attagene multiplex mRNA; actives raise or lower the signal
Method in brief: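 Multiplexed cis-reporter mRNA induction, HepG2, 24 h post-dose. RT-PCR, FAM-labelled, HpaI-digested amplicons by CE. Bidirectional fit vs DMSO.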

[5] = target: Hypoxia-inducible factor 1-alpha (Homo sapiens) (UniProt Q16665); test: ATG_HIF1a_CIS: Attagene CIS-FACTORIAL HepG2 Assay for human Hypoxia Inducible Factor 1 (HIF1A) (AID 2282951); conditions: HepG2 Attagene cis-factorial HIF1a reporter transcription; actives raise or lower the signal
Sequence of Hypoxia-inducible factor 1-alpha (Homo sapiens) (Q16665 whole entry, looked up): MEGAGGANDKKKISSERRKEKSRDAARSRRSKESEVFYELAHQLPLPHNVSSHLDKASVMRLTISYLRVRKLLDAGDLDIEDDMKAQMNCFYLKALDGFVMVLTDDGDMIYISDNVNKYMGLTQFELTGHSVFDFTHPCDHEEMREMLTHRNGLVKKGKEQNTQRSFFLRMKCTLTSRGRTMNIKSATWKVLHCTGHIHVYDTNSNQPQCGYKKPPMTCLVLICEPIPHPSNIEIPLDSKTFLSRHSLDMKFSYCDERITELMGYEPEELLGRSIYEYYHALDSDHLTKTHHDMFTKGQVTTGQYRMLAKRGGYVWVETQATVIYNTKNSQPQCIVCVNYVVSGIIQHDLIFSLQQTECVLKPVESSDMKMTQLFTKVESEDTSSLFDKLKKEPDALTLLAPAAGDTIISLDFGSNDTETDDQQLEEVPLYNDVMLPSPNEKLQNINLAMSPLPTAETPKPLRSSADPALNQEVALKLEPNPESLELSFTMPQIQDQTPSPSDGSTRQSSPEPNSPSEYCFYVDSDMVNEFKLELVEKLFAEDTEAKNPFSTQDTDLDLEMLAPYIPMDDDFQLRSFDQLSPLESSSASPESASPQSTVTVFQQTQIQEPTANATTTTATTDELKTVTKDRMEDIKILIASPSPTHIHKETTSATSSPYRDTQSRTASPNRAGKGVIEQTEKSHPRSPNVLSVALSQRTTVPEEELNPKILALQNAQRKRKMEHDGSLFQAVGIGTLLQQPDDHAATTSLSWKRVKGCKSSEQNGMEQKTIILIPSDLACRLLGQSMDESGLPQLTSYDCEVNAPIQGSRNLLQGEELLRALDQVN
Method in brief: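 In this multiplexed cell assay, HepG2 cells bearing transfected cis reporters are dosed for 24 h and reporter mRNA is read by RT-PCR plus capillary electrophoresis; signal increases and decreases are both scored against DMSO.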

[6] = ATG_MRE_CIS: Attagene CIS-FACTORIAL HepG2 Assay for human Metal Responsive Element (MRE) (AID 2282954); conditions: HepG2 MRE cis-reporter transcription, Attagene multiplex; actives raise or lower the signal
Method in brief: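 Multiplexed cis-reporter assay in human HepG2 liver cells, 24 h incubation with test chemical. Reporter transcripts measured by RT-PCR and capillary electrophoresis; values from bidirectional curve fitting versus DMSO.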

[7] = target: Paired box protein Pax-6 (Homo sapiens) (UniProt P26367); test: ATG_Pax6_CIS: Attagene CIS-FACTORIAL HepG2 Assay for human Paired Box 6 (PAX6) (AID 2282956); conditions: HepG2 CIS-FACTORIAL PAX6 reporter transcription, RNA readout; actives raise or lower the signal
Sequence of Paired box protein Pax-6 (Homo sapiens) (P26367 whole entry, looked up): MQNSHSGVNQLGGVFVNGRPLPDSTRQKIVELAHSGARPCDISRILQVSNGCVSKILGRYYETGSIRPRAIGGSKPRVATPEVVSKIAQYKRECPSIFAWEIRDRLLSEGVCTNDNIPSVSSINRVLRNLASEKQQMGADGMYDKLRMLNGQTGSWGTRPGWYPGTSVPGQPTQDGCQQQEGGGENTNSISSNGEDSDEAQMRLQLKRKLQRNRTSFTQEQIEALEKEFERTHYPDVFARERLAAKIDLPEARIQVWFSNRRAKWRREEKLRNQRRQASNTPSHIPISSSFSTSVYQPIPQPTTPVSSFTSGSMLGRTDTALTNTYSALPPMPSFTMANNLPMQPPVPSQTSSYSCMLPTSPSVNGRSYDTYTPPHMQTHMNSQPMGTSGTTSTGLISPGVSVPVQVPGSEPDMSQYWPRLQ
Method in brief: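 Fluorescent RT-PCR products separated by capillary electrophoresis report PAX6-linked promoter mRNA in HepG2 cells 24 h post-dose. Curves fitted bidirectionally, DMSO as negative control.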

[8] = ATG_TCF_b_cat_CIS: Attagene CIS-FACTORIAL HepG2 Assay for human T-Cell-Factor with beta-catenin (TCF/b-cat) (AID 2282965); conditions: HepG2 TCF/beta-catenin cis-reporter transcription, actives raise or lower the signal
Method in brief: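 Measured: reporter mRNA in HepG2 transiently transfected with cis-promoter reporter units, 24 h after chemical addition. Fitting was bidirectional, DMSO as negative control.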

[9] = ATG_TGFb_CIS: Attagene CIS-FACTORIAL HepG2 Assay for human Transforming Growth Factor (TGF) (AID 2282967); conditions: HepG2 Attagene CIS TGFb reporter, mRNA transcription; actives raise or lower the signal
Method in brief: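 HepG2 cells transiently transfected with cis-promoter-driven multiple reporter units measure endogenous TF activity; reporter mRNA quantified at 24 h by RT-PCR, FAM labeling, HpaI digestion and capillary electrophoresis. Bidirectional fit vs DMSO.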

[10] = ATG_VDRE_CIS: Attagene CIS-FACTORIAL HepG2 Assay for human Vitamin D Receptor Element (VDRE) (AID 2282968); conditions: HepG2 VDRE cis-reporter transcription, actives raise or lower the signal
Method in brief: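 Measures endogenous factor activity through cis-element-driven reporter transcripts in transiently transfected HepG2. Cells are treated 24 h; reporter mRNA is quantified by RT-PCR and capillary electrophoresis; fitting is bidirectional.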

[11] = target: X-box-binding protein 1 (Homo sapiens) (UniProt P17861); test: ATG_Xbp1_CIS: Attagene CIS-FACTORIAL HepG2 Assay for human X-box Binding Protein 1 (XBP1) (AID 2282972); conditions: HepG2 XBP1 cis-element reporter, Attagene multiplex; actives raise or lower the signal
Sequence of X-box-binding protein 1 (Homo sapiens) (P17861 whole entry, looked up): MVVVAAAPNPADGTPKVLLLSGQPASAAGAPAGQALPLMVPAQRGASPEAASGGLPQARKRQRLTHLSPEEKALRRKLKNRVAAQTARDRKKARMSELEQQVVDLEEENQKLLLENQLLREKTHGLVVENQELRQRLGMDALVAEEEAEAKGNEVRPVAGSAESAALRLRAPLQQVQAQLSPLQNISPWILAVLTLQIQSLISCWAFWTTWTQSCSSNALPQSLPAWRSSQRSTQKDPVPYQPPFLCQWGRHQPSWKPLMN
Method in brief: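 Multiplexed cis-reporter readout in transfected HepG2 liver cells. Exposure lasted 24 hours. Activity in either direction was fitted against DMSO as negative control and baseline.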

[12] = target: Transcriptional activator Myb (Homo sapiens) (UniProt P10242); test: ATG_Myb_CIS: Attagene CIS-FACTORIAL HepG2 Assay for human Myeloblastosis (Myb) Proto-Oncogene Transcription Factor (AID 2282986); conditions: HepG2 Attagene CIS-FACTORIAL Myb reporter transcription; actives raise or lower the signal
Sequence of Transcriptional activator Myb (Homo sapiens) (P10242 whole entry, looked up): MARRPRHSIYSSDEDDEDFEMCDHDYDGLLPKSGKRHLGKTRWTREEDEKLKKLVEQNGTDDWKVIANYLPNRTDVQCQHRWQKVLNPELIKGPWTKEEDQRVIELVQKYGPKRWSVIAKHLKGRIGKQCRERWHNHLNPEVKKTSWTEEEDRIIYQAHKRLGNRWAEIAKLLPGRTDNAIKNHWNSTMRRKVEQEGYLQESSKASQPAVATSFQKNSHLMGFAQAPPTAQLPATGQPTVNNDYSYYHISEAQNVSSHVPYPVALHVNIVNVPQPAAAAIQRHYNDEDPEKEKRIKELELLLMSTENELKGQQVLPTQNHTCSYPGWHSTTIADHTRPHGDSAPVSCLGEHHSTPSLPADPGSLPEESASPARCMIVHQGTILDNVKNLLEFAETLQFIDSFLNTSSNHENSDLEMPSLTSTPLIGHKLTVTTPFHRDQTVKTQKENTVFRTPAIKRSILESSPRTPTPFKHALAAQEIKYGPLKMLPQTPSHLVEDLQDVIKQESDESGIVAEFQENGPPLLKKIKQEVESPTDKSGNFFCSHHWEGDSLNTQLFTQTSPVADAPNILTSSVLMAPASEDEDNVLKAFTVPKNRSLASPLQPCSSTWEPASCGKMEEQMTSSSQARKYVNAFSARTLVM
Method in brief: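 Fluorescence signals from capillary electrophoresis of RT-PCR-amplified reporter cDNA give the read-out. Cells: HepG2 transfected with multiple cis-regulated reporter units. Exposure lasts 24 hours; DMSO defines baseline for gain or loss of signal.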

[13] = target: Nuclear respiratory factor 1 (Homo sapiens) (UniProt Q16656); test: ATG_NRF1_CIS: Attagene CIS-FACTORIAL HepG2 Assay for human Nuclear Respiratory Factor 1 (NRF1) Orphan Gene (AID 2282987); conditions: HepG2 NRF1 cis-element reporter, Attagene multiplex; actives raise or lower the signal
Sequence of Nuclear respiratory factor 1 (Homo sapiens) (Q16656 whole entry, looked up): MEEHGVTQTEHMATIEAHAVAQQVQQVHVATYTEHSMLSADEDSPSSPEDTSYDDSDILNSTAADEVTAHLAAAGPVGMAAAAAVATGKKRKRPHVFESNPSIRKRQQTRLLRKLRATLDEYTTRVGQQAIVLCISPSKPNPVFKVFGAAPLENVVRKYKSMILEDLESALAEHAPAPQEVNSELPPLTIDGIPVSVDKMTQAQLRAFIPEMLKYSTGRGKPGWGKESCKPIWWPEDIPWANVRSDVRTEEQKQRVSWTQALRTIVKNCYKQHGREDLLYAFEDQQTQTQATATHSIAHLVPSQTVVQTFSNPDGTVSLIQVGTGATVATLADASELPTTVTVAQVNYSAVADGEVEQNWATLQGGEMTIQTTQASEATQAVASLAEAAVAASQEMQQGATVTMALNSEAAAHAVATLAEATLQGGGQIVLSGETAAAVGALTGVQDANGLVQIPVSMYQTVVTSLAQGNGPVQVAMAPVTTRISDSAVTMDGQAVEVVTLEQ
Method in brief: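 Transcriptional reporter readout, one component of a 52-endpoint multiplexed HepG2 panel. Exposure 24 h; mRNA detected via RT-PCR and fluorescent capillary electrophoresis; fitting in both directions against DMSO.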

[14] = ATG_NFI_CIS: Attagene CIS-FACTORIAL HepG2 Assay for human Nuclear Factor I (NFI) (AID 2282989); conditions: HepG2 cis-regulatory reporter, NFI response element transcription; actives raise or lower the signal
Method in brief: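 Endogenous TF activity in HepG2 cells transiently transfected with cis-element-driven multiplexed reporter units, read 24 h after dosing. Reporter mRNA quantified by RT-PCR, 6-FAM labelling, HpaI digestion and capillary electrophoresis; bidirectional fit versus DMSO.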

[15] = target: Myc proto-oncogene protein (Homo sapiens) (UniProt P01106); test: ATG_Myc_CIS: Attagene CIS-FACTORIAL HepG2 Assay for human Myelocytomatosis (Myc) Proto-Oncogene Transcription Factor (AID 2282990); conditions: HepG2, Attagene cis-reporter transcription factor activity; actives raise or lower the signal
Sequence of Myc proto-oncogene protein (Homo sapiens) (P01106 whole entry, looked up): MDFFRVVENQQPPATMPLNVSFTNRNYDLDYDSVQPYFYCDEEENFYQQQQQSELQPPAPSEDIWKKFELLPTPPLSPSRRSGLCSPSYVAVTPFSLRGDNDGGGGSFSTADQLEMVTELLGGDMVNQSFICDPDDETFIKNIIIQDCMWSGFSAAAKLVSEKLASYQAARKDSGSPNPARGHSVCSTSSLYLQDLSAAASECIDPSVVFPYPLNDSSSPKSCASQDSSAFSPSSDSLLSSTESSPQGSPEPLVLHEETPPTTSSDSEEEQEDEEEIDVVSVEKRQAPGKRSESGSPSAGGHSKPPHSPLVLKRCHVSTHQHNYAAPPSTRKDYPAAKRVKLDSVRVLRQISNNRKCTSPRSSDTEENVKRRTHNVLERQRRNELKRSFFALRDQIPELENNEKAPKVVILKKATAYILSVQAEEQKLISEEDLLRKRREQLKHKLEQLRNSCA
Method in brief: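 Cells of the HepG2 human liver line bear multiple cis-driven reporter transcription units. Reporter mRNA after 24 h exposure is reverse-transcribed, amplified, labelled and resolved by capillary electrophoresis, with gain- or loss-of-signal fitting relative to DMSO.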

[16] = ATG_NF_kB_CIS: Attagene CIS-FACTORIAL HepG2 Assay for human Nuclear Factor Kappa B (NF-kB) (AID 2282991); conditions: HepG2 Attagene cis-factorial NF-kB reporter mRNA; actives raise or lower the signal
Method in brief: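 HepG2, transient multi-reporter transfection, cis promoter elements (endogenous TFs). 24 h exposure. Total RNA → RT → PCR → 6-FAM label → HpaI → CE. Gain/loss vs DMSO.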

[17] = ATG_Oct_MLP_CIS: Attagene CIS-FACTORIAL HepG2 Assay for human Octamer-Binding Transcription Factor (Oct) (AID 2282993); conditions: HepG2 Attagene cis-factorial Oct reporter, mRNA; actives raise or lower the signal
Method in brief: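 HepG2 cells transiently transfected with cis-element-driven reporter transcription units (endogenous TF activity); 24 h compound exposure. Reporter mRNA quantified by RT-PCR, 6-FAM labelling, HpaI digestion and capillary electrophoresis; bidirectional fit versus DMSO baseline.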

[18] = target: Cellular tumor antigen p53 (Homo sapiens) (UniProt P04637); test: ATG_p53_CIS: Attagene CIS-FACTORIAL HepG2 Assay for human p53 Transcription Factor (AID 2282994); conditions: HepG2 p53 cis-element reporter, Attagene mRNA; actives raise or lower the signal
Sequence of Cellular tumor antigen p53 (Homo sapiens) (P04637 whole entry, looked up, the tested form may be a part): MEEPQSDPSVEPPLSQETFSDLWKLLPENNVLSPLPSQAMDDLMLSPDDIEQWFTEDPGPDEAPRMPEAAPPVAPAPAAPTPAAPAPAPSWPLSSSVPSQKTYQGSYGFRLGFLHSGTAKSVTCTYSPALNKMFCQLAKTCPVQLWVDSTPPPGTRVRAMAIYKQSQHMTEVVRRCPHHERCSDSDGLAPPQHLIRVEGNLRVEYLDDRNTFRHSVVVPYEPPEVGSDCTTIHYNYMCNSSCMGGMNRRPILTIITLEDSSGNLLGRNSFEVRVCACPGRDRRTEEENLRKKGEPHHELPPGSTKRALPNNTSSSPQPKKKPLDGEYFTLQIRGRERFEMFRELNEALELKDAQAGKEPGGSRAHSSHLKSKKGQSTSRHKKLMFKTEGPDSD
Method in brief: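 Steps: transfect HepG2 with multiplexed cis reporter constructs; dose chemicals 24 h; extract RNA, reverse-transcribe, PCR-amplify reporter sequences; FAM-label, HpaI-digest, resolve fragments by CE. Activity fitted both directions relative to DMSO.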

[19] = target: Peroxisome proliferator-activated receptor gamma (Homo sapiens) (UniProt P37231); test: ATG_PPARg_TRANS: Attagene TRANS-FACTORIAL HepG2 Assay for human Peroxisome Proliferator-activated Receptor-gamma (PPARg) (AID 2283007; active = hit-call score of the fitted dose curve at least 0.9, where 1 is the maximum)
Sequence of Peroxisome proliferator-activated receptor gamma (Homo sapiens) (P37231 whole entry, looked up): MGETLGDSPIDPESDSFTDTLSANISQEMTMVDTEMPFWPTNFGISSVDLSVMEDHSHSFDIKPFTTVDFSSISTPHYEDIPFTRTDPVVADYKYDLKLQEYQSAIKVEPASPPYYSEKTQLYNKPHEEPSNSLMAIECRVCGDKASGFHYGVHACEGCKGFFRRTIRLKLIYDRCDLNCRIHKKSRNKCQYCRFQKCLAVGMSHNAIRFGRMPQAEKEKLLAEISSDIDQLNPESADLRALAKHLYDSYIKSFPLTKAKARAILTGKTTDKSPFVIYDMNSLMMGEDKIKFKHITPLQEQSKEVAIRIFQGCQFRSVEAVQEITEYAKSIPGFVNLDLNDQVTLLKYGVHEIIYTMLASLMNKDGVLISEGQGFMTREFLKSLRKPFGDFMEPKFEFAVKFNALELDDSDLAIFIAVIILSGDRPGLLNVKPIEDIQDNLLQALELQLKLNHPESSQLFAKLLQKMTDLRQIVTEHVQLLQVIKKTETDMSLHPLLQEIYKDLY
Method in brief: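 Multiplexed reporter transcription units in HepG2, 24 h dosing, reporter transcripts quantified by fluorescent RT-PCR and capillary electrophoresis. Increase over DMSO scored.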

[20] = ATG_XTT_Cytotoxicity: Cytotoxicity Assessment in the Attagene TRANS-FACTORIAL HepG2 Assay (AID 2283584; active = hit-call score of the fitted dose curve at least 0.9, where 1 is the maximum;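 as to AC50: cells exposed to compound for 24 h before reading; active means loss of viability signal versus DMSO baseline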)
Method in brief: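 XTT readout of cell number in transfected HepG2 cells, 24 h post-dosing; DMSO serves as negative control and baseline, with activity taken as loss of viability signal.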

Measured: AC50

c1ccc(P(c2ccccc2)c2ccccc2)cc1
active: [8] 158 µM
not listed: [20]
inactive: all other assays above

C[N+](C)(C)CC(=O)O
not listed: [4] | [5] | [6] | [10] | [16] | [18] | [19]
inactive: all other assays above

N#CCCCCC#N
not listed: [16] | [19]
inactive: all other assays above

CC(C)COP(=O)(OCC(C)C)OCC(C)C
active: [1] 73.3 µM | [10] 55.8 µM | [19] 49.8 µM
not listed: [2] | [3]
inactive: all other assays above

CCOP(=O)(OCC)OCC
not listed: [16]
inactive: all other assays above

CC1CCC(=O)O1 (stereo not given)
not listed: [1] | [19]
inactive: all other assays above

Nc1ccccc1C(=O)OCCc1ccccc1
active: [1] 10 µM | [5] 31.9 µM | [6] 33.4 µM | [10] 22.3 µM | [19] 24.9 µM
not listed: [3]
inactive: all other assays above

Oc1ccc(C2(c3ccc(O)cc3)c3ccccc3-c3ccccc32)cc1
active: [3] 19.1 µM | [5] 11.1 µM | [6] 13.1 µM | [7] 14.9 µM | [10] 5 µM | [11] 13.6 µM | [13] 19.1 µM | [14] 17.6 µM | [17] 9.82 µM | [18] 17.2 µM | [20] 34.9 µM
inactive: [1] | [2] | [4] | [8] | [9] | [12] | [16] | [19]

N#CCCCl
not listed: [1] | [6] | [19]
inactive: all other assays above
